Results reported in PubChem BioAssay AID602429 (Sanford-Burnham Center for Chemical Genomics, 2012).
Screen size: about 360,000 compounds; about 1,200 (0.33%) were called active. Rule as the data show it: active = inhibition above about 37%; inactive = the rest. Many of the other results were omitted from the sample, so actives are more common in it than they were.

These compounds were tested against Small ubiquitin-related modifier 1 (Homo sapiens) (UniProt P63165) (assay: modulators of SUMO1 protein-protein interactions, primary screen, biochemical, uHTS (AID 602429)). Details: SUMO1 binding to a labelled peptide, TR-FRET, 1 h; at 20 µM; hits give high values.
Small ubiquitin-related modifier 1 (Homo sapiens), sequence (P63165 whole entry, looked up): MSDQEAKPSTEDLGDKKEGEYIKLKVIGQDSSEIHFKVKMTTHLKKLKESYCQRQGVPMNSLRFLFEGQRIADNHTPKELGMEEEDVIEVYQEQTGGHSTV

| SMILES | inhibition |
| --- | --- |
| COc1ccc(-n2c(SCC(=O)NCc3cccs3)nnc2-c2ccoc2C)cc1 | -0.51% (inactive) |
| C=CCn1c(=S)[nH]c2scc(-c3ccco3)c2c1=O | 80.7% (active) |
| COc1ccc(-c2nnc(SC(=O)N3c4ccccc4Sc4ccccc43)o2)cc1 | -3.37% (inactive) |
| Cc1ccccc1C(=O)Nc1cccc(-c2nnc(SCC(=O)O)n2C)c1 | 3.31% (inactive) |
| COc1ccc(-c2nnc(-c3ccc4ccccc4c3)o2)cc1 | 51.9% (active) |
| COc1ccc(NC(=O)CN(C)C(=O)c2cc(C3CC3)nn2-c2ccccc2)cc1 | -1.85% (inactive) |
| O=C(Nc1ccccc1Cc1ccccc1)c1ccc2c(c1)SC1=NS(=O)(=O)CCN12 | 28.2% (inactive) |
| Oc1ccc(N=Cc2sc3ccccc3c2Cl)cc1 | 43.8% (active) |
| Cc1cc(C)cc(OCC(=O)Nc2cc(NC(=O)COc3cc(C)cc(C)c3)cc(C(=O)O)c2)c1 | 13.4% (inactive) |
| O=C(NCc1ccco1)C(=O)c1cn(CC(=O)N2CCCCCC2)c2ccccc12 | -6.74% (inactive) |
| O=C(c1ccc2c(c1)OCCO2)C1CCN(S(=O)(=O)c2cccc(F)c2)CC1 | -0.625% (inactive) |
| CCCOC1CCCN(Cc2cn(C)nc2-c2ccccc2F)C1 (stereo not drawn) | 5.15% (inactive) |
| O=[N+]([O-])c1c(NCCO)cc(Sc2nc3ccccc3s2)c2nonc12 | 48.4% (active) |
| COc1ccccc1NC(=O)c1cc(Cl)nnc1Cl | -6.09% (inactive) |
| O=C(O)c1ccc(S(=O)(=O)c2ccccc2)s1 | 2.5% (inactive) |
| COc1ccc(OCc2nnc3n2N=C(c2ccccc2)C(CC(=O)O)S3)cc1 (stereo not drawn) | 10.5% (inactive) |
| O=C(Cn1c(=O)n(Cc2ccco2)c(=O)c2ccccc21)NCC1CCCO1 (stereo not drawn) | 4.85% (inactive) |
| CC(=O)c1c(C)[nH]c(C(=O)CN2C(=O)NC(C)(C)C2=O)c1C | -2.31% (inactive) |
| COc1ccc(NC(=S)N2CCC(NC(=O)c3cccc(F)c3)CC2)cc1 | 4.71% (inactive) |
| C=CC(=O)Nc1ccc(Nc2ccnc(Nc3ccc(N4CCN(C)CC4)cc3)n2)cc1 | 88.3% (active) |
| COc1ccccc1CNS(=O)(=O)c1cc(C(=O)NCc2ccccn2)c(Cl)cc1Cl | -1.08% (inactive) |
| O=C(COc1coc(CN2CCN(c3ccccc3)CC2)cc1=O)Nc1ccccc1F | 0.279% (inactive) |
| COc1ccccc1CC(NC(C)=O)C(=O)NC1CCN(C(=O)Nc2ccccc2Cl)CC1 (stereo not drawn) | 0.952% (inactive) |
| COc1cccc2c1C(=O)c1c(O)c3c(c(O)c1C2=O)CC(O)(C(C)=NNC(=O)c1ccc(Cl)c(Cl)c1)CC3OC1CC(N)C(O)C(C)O1 (stereo not drawn) | 111% (active) |
| COc1ccc(NC(=O)Cn2c(-c3ccc(OC)cc3)cn(-c3ccc(C)cc3)c2=O)cc1 | 5.25% (inactive) |
| COCOCCn1cc(CN2CCS(=O)(=O)N(Cc3ccc(-c4ccccc4)cc3)C(CC(C)C)C2=O)nn1 (stereo not drawn) | 3.98% (inactive) |
| CCC(CC)c1nnc(NC(=O)C2CCN(C(=O)c3ccco3)CC2)s1 | 0.246% (inactive) |

| SMILES | inhibition |
| --- | --- |
| O=c1[nH]c2ccccc2s1 | 0.972% (inactive) |
| Cc1nc([N+](=O)[O-])c(NCCCO)n1Cc1ccccc1 | -1.9% (inactive) |
| COc1cc(NC(=O)c2ccc(CNc3c(N4CCCC4)c(=O)c3=O)cc2)cc(OC)c1OC | 48.9% (active) |
| CCCCNC(=O)Nc1c(C)cc(SC#N)cc1C | -6.49% (inactive) |
| COC(=O)CNC(=O)c1ccc(OC2CCN(C(=O)C3CC3)CC2)cc1 | -0.596% (inactive) |
| CN(Cc1ccco1)S(=O)(=O)c1nnc(NC(=O)c2ccccc2)s1 | 6.06% (inactive) |
| O=C(Nc1cccnc1)c1ccc(Cl)cc1[N+](=O)[O-] | -24.2% (inactive) |
| Nc1c(Cl)cc(S(N)(=O)=O)cc1S(N)(=O)=O | -2.85% (inactive) |
| O=C(COc1coc(CN2CCN(c3ccccc3F)CC2)cc1=O)N1CCc2ccccc21 | 47.1% (active) |
| OC(COc1ccc2c(c1)CCC2)CN1CCN(c2cccc(Cl)c2)CC1 (stereo not drawn) | 0.823% (inactive) |
| Nc1ccc2nc3c(=O)[nH]c(=S)[nH]c3nc2c1 | 92.6% (active) |
| COc1cccc(-c2cc3nc4c(c(N5CCC6(CC5)OCCO6)n3n2)CCCC4)c1 | 1.23% (inactive) |
| CC(=O)NN=C(C)c1ccc(NC(=O)C2CC2)cc1 | -0.643% (inactive) |
| Cc1ccc(S(=O)(=O)NCCSC(C)(C)C)cc1 | 2.52% (inactive) |
| COc1ccc(C(=O)OCC(=O)Nc2ccc3[nH]c(=O)[nH]c3c2)c(OC)c1OC | 45.3% (active) |
| O=C(CSc1nc(C2CC2)nc2ccccc12)Nc1ccc2c(c1)OCCO2 | -1.95% (inactive) |
| CCCn1c(N)c(C(=O)CSc2nnc3n2CCCCC3)c(=O)[nH]c1=O | 8.44% (inactive) |
| Cn1ccc(=Nc2ccc(NC(=O)c3ccc(N=c4ccn(C)c5ccc([N+](=O)[O-])cc45)cc3)cc2)cc1 | 78.6% (active) |
| COc1ccccc1C(CNC(=O)c1cccc(NS(=O)(=O)c2ccc(Br)cc2)c1)N(C)C (stereo not drawn) | -3.01% (inactive) |
| O=C(NCC1CCCO1)C1CCN(C2CCN(C(=O)C3CCCCC3)CC2)CC1 (stereo not drawn) | 2.09% (inactive) |
| CCOc1ccc(NC(=O)c2ccc(NC(=O)CN3C(=O)C(=O)N(CC(C)C)C3=O)cc2)cc1 | 6.4% (inactive) |
| COc1ccc(C(=O)NC2(C(F)(F)F)NC(=O)N(CCCc3ccccc3)C2=O)c(OC)c1OC (stereo not drawn) | 7.81% (inactive) |
| COc1ccc(C(=O)N/N=C(\C)CC(=O)Nc2ccc(Cl)cn2)cc1 | -4.09% (inactive) |
| COc1cc(NC(=O)C2=CC(c3ccco3)=NS(=O)(=O)N2C)cc(OC)c1OC | -26.3% (inactive) |
| O=C(Nc1ccccc1C(=O)N1CCCCC1)c1ccco1 | -3.94% (inactive) |
| Clc1ccc(-n2nnnc2-c2cnc(-c3ccccn3)nc2-c2cccs2)cc1 | -11.8% (inactive) |
